The text below walks through data of PubChem BioAssay (EPA / NIEHS).

Active and inactive are the calls of the source. Rule for the calls: active = hit-call score of the fitted dose curve at least 0.9, where 1 is the maximum; inactive = score below 0.9.

One may read the AC50 as the concentration giving half of the maximal activity seen.

The nature of test [1]: ATG_E_Box_CIS: Attagene CIS-FACTORIAL HepG2 Assay for human Enhancer Box (E-box) (AID 2282936). The following applies: HepG2 E-box cis-reporter transcription, actives raise or lower the signal. Summed up: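 DMSO served as negative control and baseline for bidirectional fitting. Human hepatoma HepG2 cells, transiently transfected with cis-reporter constructs, were dosed 24 h; reporter mRNA read by RT-PCR and capillary electrophoresis.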

The nature of test [2]: ATG_M_61_CIS: Attagene CIS-FACTORIAL HepG2 Assay for M61 Transcription Factor (Internal Marker) (AID 2282937). The following applies: HepG2 Attagene CIS-FACTORIAL M61 internal marker reporter; actives raise or lower the signal. Summed up:
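This endpoint serves as an internal background control within a multiplexed HepG2 cis-reporter panel. Cells are exposed for 24 h; reporter mRNA is amplified, fluorescently labelled and sized by capillary electrophoresis, with DMSO as negative control.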

Test [3] is described as follows: ATG_EGR_CIS: Attagene CIS-FACTORIAL HepG2 Assay for human Early Growth Response 1 (EGR1) (AID 2282938). The following applies: HepG2 Attagene CIS-FACTORIAL EGR reporter mRNA; actives raise or lower the signal. In a few lines: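 HepG2, transient MRTU transfection (cis promoters), 24 h compound. RNA → RT (oligo-dT) → PCR → 6-FAM labelling → HpaI cut → CE fluorescence. Bidirectional fit, DMSO baseline.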

A short description of test [4]: ATG_M_19_CIS: Attagene CIS-FACTORIAL HepG2 Assay for M19 Transcription Factor (Internal Marker) (AID 2282939). The following applies: HepG2 Attagene CIS-FACTORIAL M19 internal marker reporter; actives raise or lower the signal. In a few lines:
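Signals come from fluorescence of labelled reporter-specific PCR fragments resolved by capillary electrophoresis, following 24 h treatment of HepG2 cells transfected with cis-promoter reporter units; activity was fitted in both directions relative to DMSO.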

The nature of test [5]: ATG_ERE_CIS: Attagene CIS-FACTORIAL HepG2 Assay for Estrogen Response Element (ERE) (AID 2282940). The following applies: HepG2 ERE cis-reporter, Attagene RNA transcript; actives raise or lower the signal. In a few lines: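 Fluorescence of capillary-separated, FAM-labelled reporter cDNA fragments indicates reporter mRNA levels in HepG2 cells exposed to chemicals for 24 h. Transient transfection with cis-regulated units; data fitted in both directions against DMSO.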

A short description of test [6]: ATG_Ets_CIS: Attagene CIS-FACTORIAL HepG2 Assay for human Erythroblast Transformation Specific (ETS) (AID 2282941). The following applies: HepG2 ETS cis-reporter transcription, actives raise or lower the signal. Summed up:
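Steps: transfect HepG2 with multiple reporter units; treat compound 24 h; isolate RNA, DNase-treat, reverse-transcribe; PCR-amplify, label with 6-FAM, digest with HpaI; separate by capillary electrophoresis. Activity fitted both directions versus DMSO.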

For test [7], the target named is Hepatocyte nuclear factor 3-beta (Homo sapiens) (UniProt Q9Y261). The test can be described thus: ATG_FoxA2_CIS: Attagene CIS-FACTORIAL HepG2 Assay for human Forkhead box A2 (FOXA2) (AID 2282942). The following applies: HepG2 cis-reporter transcription factor activity, 24 h; actives raise or lower the signal. Summed up:
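Cells: HepG2, transient multiplex reporter transfection. Exposure 24 h. Detection: reporter-specific RT-PCR, fluorescent labelling, restriction digest, capillary electrophoresis. Analysis: bidirectional curve fit, DMSO as negative control.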

Test [8] can be described thus: ATG_FoxO_CIS: Attagene CIS-FACTORIAL HepG2 Assay for human Forkhead box O (FoxO) (AID 2282943). The following applies: HepG2 Attagene cis-reporter, FoxO element, mRNA; actives raise or lower the signal. In a few lines:
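HepG2, transient MRTU transfection (cis element, endogenous TFs). Dose 24 h. TriZol RNA → oligo(dT) RT → PCR → 6-FAM primer extension → HpaI cut → CE. Gain/loss vs DMSO.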

Test [9] can be described thus: ATG_GATA_CIS: Attagene CIS-FACTORIAL HepG2 Assay for human GATA Binding Protein (AID 2282944). The following applies: HepG2 GATA cis-element reporter, Attagene multiplex mRNA; actives raise or lower the signal. Summed up:
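After transfecting HepG2 cells with multiple cis-regulated reporter units, chemicals are dosed for 24 h; isolated RNA undergoes RT-PCR and fluorescent labeling before capillary electrophoresis, with activity expressed against DMSO.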

The nature of test [10]: ATG_GLI_CIS: Attagene CIS-FACTORIAL HepG2 Assay for human Zinc Finger Protein GLI1 (AID 2282945). The following applies: HepG2, Attagene cis-factorial reporter mRNA, GLI element; actives raise or lower the signal. Summed up: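 Bidirectional curve fits relative to DMSO, using reporter mRNA levels from RT-PCR plus capillary electrophoresis. Cells were HepG2 transiently carrying cis-regulated reporter constructs, harvested 24 h after dosing.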

Test [11] can be described thus: ATG_GRE_CIS: Attagene CIS-FACTORIAL HepG2 Assay for human Glucocorticoid Response Elements (GRE) (AID 2282947). The following applies: HepG2 GRE cis-reporter, Attagene multiplex mRNA; actives raise or lower the signal. In a few lines:
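Assay uses human hepatoma HepG2 cells transfected with cis-promoter reporter units, exposed 24 h. mRNA from reporters detected by RT-PCR plus capillary electrophoresis; DMSO serves as negative control and baseline.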

Test [12] can be described thus: ATG_ISRE_CIS: Attagene CIS-FACTORIAL HepG2 Assay for human Interferon Regulatory Factor 1 (IRF1) binding to an Interferon-Stimulated Response Element (ISRE) (AID 2282948). The following applies: HepG2 ISRE cis-reporter (Attagene), mRNA transcription readout; actives raise or lower the signal. In a few lines: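 Transfected HepG2 (multiple reporter transcription units, cis elements) dosed 24 h. RNA → oligo(dT) RT → PCR → 6-FAM primer extension → HpaI → CE. DMSO = negative control/baseline.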

A short description of test [13]: ATG_M_32_CIS: Attagene CIS-FACTORIAL HepG2 Assay for M32 Transcription Factor (Internal Marker) (AID 2282949).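 Note: background control marker of the multiplexed CIS panel rather than a real target.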 The following applies: HepG2 Attagene cis-factorial M32 reporter, mRNA; actives raise or lower the signal. Summed up: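 Internal background marker read-out: RT-PCR/capillary electrophoresis fluorescence of reporter transcripts from transiently transfected HepG2 cells after 24 h chemical exposure. Activity fitted bidirectionally relative to DMSO negative control.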

A short description of test [14]: ATG_M_06_CIS: Attagene CIS-FACTORIAL HepG2 Assay for M06 Transcription Factor (Internal Marker) (AID 2282950). The following applies: HepG2 Attagene CIS-FACTORIAL M06 internal marker reporter; actives raise or lower the signal. Summed up:
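HepG2 liver cells, 24 h exposure. Reporter transcripts from transfected cis-element constructs quantified by RT-PCR/capillary electrophoresis fluorescence. Bidirectional curve fit against DMSO.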

The target in test [15] is Hypoxia-inducible factor 1-alpha (Homo sapiens) (UniProt Q16665). The test can be described thus: ATG_HIF1a_CIS: Attagene CIS-FACTORIAL HepG2 Assay for human Hypoxia Inducible Factor 1 (HIF1A) (AID 2282951). The following applies: HepG2 Attagene cis-factorial HIF1a reporter transcription; actives raise or lower the signal. In a few lines: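 HepG2, transient cis-reporter library, 24 h dosing. RNA → RT (oligo dT) → PCR → 6-FAM primer extension → HpaI → CE. Bidirectional curve fit vs DMSO.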
Hypoxia-inducible factor 1-alpha (Homo sapiens), sequence (Q16665 whole entry, looked up): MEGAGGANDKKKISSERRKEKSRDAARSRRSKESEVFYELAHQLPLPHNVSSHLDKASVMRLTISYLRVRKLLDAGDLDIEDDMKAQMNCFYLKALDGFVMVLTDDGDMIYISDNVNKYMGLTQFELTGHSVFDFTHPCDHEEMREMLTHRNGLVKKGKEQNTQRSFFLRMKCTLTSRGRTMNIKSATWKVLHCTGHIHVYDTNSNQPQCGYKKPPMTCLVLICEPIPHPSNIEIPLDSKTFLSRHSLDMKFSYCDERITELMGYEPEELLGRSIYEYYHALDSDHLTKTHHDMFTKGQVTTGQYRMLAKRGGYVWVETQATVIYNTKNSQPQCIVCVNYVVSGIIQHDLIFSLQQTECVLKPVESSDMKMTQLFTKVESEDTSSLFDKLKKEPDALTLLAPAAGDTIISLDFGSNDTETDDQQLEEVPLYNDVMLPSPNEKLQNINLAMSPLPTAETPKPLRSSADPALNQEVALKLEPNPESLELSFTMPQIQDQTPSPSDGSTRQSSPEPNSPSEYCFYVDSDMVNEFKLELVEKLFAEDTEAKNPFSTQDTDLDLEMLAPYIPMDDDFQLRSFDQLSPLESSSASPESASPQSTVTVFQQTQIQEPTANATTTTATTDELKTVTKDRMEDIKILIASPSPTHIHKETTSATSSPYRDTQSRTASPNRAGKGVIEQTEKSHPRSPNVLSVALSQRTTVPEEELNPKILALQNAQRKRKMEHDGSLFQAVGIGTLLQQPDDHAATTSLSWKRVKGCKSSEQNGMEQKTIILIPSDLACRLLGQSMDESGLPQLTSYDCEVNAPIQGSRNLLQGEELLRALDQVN

Test [16] addresses Heat shock factor protein 1 (Homo sapiens) (UniProt Q00613). The test can be described thus: ATG_HSE_CIS: Attagene CIS-FACTORIAL HepG2 Assay for human Heat Shock Transcription Factor 1 (HSE) (AID 2282953). The following applies: HepG2 HSE cis-reporter, Attagene RNA transcription; actives raise or lower the signal. In a few lines:
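Endogenous transcription factor activity captured via cis-promoter reporter units transfected into HepG2; treatment lasted 24 h. Fluorescence intensity of reporter fragments analysed with bidirectional curve fitting, DMSO baseline.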

Test [17] can be described thus: ATG_MRE_CIS: Attagene CIS-FACTORIAL HepG2 Assay for human Metal Responsive Element (MRE) (AID 2282954). The following applies: HepG2 MRE cis-reporter transcription, Attagene multiplex; actives raise or lower the signal. Summed up:
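After a 24 h chemical exposure, transiently transfected HepG2 cells yield RNA whose reporter sequences are amplified, FAM-labelled and sized by capillary electrophoresis. Curves are fitted bidirectionally relative to DMSO.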

Test [18] has as its target Hepatocyte nuclear factor 6 (Homo sapiens) (UniProt Q9UBC0). Kind of test: ATG_HNF6_CIS: Attagene CIS-FACTORIAL HepG2 Assay for human Hepatocyte Nuclear Factor 6 (HNF6) (AID 2282952). The following applies: HepG2 Attagene cis-factorial HNF6 reporter transcription; actives raise or lower the signal. Summed up: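 Cells are HepG2 carrying transiently transfected cis-promoter reporter units. Treatment lasts 24 h, after which reporter transcripts are reverse-transcribed, amplified, FAM-labelled and sized by capillary electrophoresis. DMSO serves as baseline.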

Test [19] is described as follows: ATG_PBREM_CIS: Attagene CIS-FACTORIAL HepG2 Assay for human Phenobarbital-responsive Enhancer Module (PBREM) (AID 2282955). The following applies: HepG2 PBREM cis-reporter, Attagene multiplexed transcription; actives raise or lower the signal. Summed up:
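HepG2, transient MRTU transfection, 24 h dosing; RNA → oligo(dT) RT → PCR → 6-FAM extension → HpaI → CE. Bidirectional fit vs DMSO.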

Hepatocyte nuclear factor 3-beta (Homo sapiens), sequence (Q9Y261 whole entry, looked up): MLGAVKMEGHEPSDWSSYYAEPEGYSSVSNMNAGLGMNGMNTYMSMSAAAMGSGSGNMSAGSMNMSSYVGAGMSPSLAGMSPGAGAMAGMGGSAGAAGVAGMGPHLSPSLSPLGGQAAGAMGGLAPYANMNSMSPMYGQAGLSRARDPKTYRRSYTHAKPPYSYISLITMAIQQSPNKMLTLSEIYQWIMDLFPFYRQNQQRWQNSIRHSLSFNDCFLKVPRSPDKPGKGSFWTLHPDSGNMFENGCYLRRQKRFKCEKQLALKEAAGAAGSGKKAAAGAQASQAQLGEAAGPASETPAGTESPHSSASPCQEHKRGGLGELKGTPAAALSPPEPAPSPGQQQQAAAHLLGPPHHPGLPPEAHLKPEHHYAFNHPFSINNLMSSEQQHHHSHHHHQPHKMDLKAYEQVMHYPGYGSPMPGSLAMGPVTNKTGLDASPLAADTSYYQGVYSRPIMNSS
Hepatocyte nuclear factor 6 (Homo sapiens), sequence (Q9UBC0 whole entry, looked up): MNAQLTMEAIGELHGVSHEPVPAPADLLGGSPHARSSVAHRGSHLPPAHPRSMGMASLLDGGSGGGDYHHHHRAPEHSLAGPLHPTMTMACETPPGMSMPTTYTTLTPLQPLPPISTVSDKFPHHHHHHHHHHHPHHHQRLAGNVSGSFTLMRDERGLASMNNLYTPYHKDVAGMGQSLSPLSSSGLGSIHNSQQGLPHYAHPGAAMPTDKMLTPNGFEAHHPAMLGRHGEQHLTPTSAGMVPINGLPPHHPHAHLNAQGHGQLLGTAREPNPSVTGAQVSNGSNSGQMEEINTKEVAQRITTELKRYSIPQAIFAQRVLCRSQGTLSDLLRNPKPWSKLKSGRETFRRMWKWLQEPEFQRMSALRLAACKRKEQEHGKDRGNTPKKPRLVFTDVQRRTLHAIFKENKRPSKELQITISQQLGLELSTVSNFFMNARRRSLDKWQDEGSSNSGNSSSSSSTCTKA
Heat shock factor protein 1 (Homo sapiens), sequence (Q00613 whole entry, looked up, the tested form may be a part): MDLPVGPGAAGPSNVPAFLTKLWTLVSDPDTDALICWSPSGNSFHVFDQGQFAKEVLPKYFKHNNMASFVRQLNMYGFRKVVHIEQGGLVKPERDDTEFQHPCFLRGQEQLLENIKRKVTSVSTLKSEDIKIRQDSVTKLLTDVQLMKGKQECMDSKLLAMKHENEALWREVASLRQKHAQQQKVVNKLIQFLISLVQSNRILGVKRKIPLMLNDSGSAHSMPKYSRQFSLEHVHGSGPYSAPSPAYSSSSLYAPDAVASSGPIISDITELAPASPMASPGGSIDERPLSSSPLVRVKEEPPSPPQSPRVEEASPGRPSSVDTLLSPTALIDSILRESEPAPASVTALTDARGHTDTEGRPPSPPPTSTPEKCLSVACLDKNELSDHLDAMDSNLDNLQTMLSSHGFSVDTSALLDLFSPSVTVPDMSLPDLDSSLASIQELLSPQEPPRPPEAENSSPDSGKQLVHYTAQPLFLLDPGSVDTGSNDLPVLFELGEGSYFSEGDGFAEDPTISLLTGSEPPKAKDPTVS

In the case of `O=C1CCCCCCCCCCC(=O)OCCO1`, the outcome in test [1], in [2], in [3], in test [4], in test [5] and in [6] was inactive. Besides, the compound was classed as inactive in [7], in [8], in [9], in test [10], in test [11] and in test [12]. Also, the compound was called inactive in test [13], in [14], in test [15], in test [16] and in [17].
As for `Cc1cccc(N(C)C(=S)Oc2ccc3ccccc3c2)c1`, the outcome in test [1], in [2], in [3], in test [4], in [6] and in test [7] was inactive. Further, the compound was called inactive in test [8], in test [9], in test [10], in test [11], in test [12] and in test [13]. The compound was called inactive in test [14], in [18] and in test [16]. For the same compound, the figures for the AC50 in test [5], in test [17] and in [19] were 25.3 µM (active), 1.89 µM (active) and 2.06 µM (active), respectively.
In the case of `C=C[C@](C)(O)CC[C@@H]1[C@@]2(C)CCCC(C)(C)[C@@H]2CC[C@@]1(C)O`, the result in test [1], in [2], in test [3], in test [4], in test [5] and in test [6] was inactive. Also, the compound was classed as inactive in test [7], in test [8], in test [9], in test [10], in test [11] and in [12]. The result in test [14], in [15], in test [18], in test [16], in test [17] and in [19] was inactive.
With `O=C1C=CC(=O)O1`, the result in [1], in test [2], in test [3], in test [4], in [5] and in [6] was inactive. Besides, the compound was called inactive in test [7], in test [8], in test [9], in test [10], in test [11] and in test [12]. Further, the outcome in test [13], in [14], in test [15], in test [16] and in test [17] was inactive.
As for `FC(F)(F)C(=NOCC1OCCO1)c1ccc(Cl)cc1`, the outcome in test [1], in test [2], in [3], in test [4], in [5] and in test [6] was inactive. For the same compound, the call in test [7], in [8], in [9], in test [10], in test [11] and in [12] was inactive. The result in [14], in [15], in [18], in test [16] and in test [19] was inactive. Also, the AC50 in test [17] is 100 µM (active).
`C[C@]12CCC(=O)C=C1CC[C@@H]1[C@@H]2C(=O)C[C@@]2(C)[C@H]1CC[C@]2(O)C(=O)CO`: the outcome in [1], in test [2], in test [3], in [4], in test [5] and in [6] was inactive. The outcome in test [7], in test [8], in test [9], in test [10], in test [11] and in test [12] was inactive. In addition, the compound was called inactive in test [13], in test [14], in [18], in test [16], in [17] and in test [19].
For `OC1CCCCCCCCCCC1`, the result in [1], in [2], in test [3], in test [4], in test [6] and in test [7] was inactive. The result in test [8], in test [9], in test [10], in [11], in test [12] and in test [13] was inactive. The call in test [14], in test [15], in test [18], in test [16] and in test [19] was inactive. For the same compound, the AC50 in [5] was 26.4 µM (active); in test [17] it was 100 µM (active).
